Assay results from PubChem BioAssay.
Records with an inconclusive call do not appear. Activity calls are given as the source filed them. Unless noted, the rule behind the calls is not given here. Peptide text beside a SMILES is read from it.

What was measured:
[1] = rapamycin-like changes in RPL19A-GFP expression – cell-based, S. cerevisiae, multiplex flow cytometry, primary screen (AID 1862; in the data active = percent of DMSO control GFP below about 86%;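 note: lower values mimic rapamycin by blocking the RPL19A rise seen in DMSO cells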); conditions: S. cerevisiae RPL19A-GFP strain, flow cytometry fluorescence, 3 h; at 10 µM; stronger effect = lower value
[2] = TOR pathway GLN3 branch reporter MEP2-GFP changes – S. cerevisiae, multiplex flow cytometry, primary screen (AID 1867;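 active = GFP response, as percent of the DMSO control, above the screen-wide mean plus 3 SD, about 139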;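 note: median GFP channel fluorescence of barcode-gated MEP2-GFP cells measured by flow cytometry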); conditions: S. cerevisiae MEP2-GFP strain, 3 h, at 10 µM, stronger effect = higher value
[3] = TOR pathway RTG branch CIT2 reporter changes – S. cerevisiae, GFP fusion, multiplex flow cytometry, primary screen (AID 1870;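 active = percent response above a set limit, the screen-wide mean plus 3 SD, cut at about 130% in these data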;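 note: barcoded CIT2-GFP strain pooled with four other GFP strains with rapamycin as positive control; median GFP fluorescence per well over plate mean of DMSO wells so 100% = DMSO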); conditions: S. cerevisiae CIT2-GFP expression, 3 h, at 10 µM, stronger effect = higher value
[4] = TOR pathway LAP4-GFP level changes – S. cerevisiae, multiplex flow cytometry, primary screen (AID 1873;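 active = GFP signal, as percent of the solvent control, above the screen mean plus 3 SD, about 149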); conditions: S. cerevisiae LAP4-GFP expression, 3 h, at 10 µM, stronger effect = higher value
[5] = reduced mouse 2C T cell binding to pMHC/ICAM-1 vesicles – MLPCN validation set, flow cytometry, LFA-1/ICAM-1 modulator project, pilot screen (AID 2523;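 active = response below a set limit, under 55% cells CD8-positive and vesicle-bound, and CD8 cells' 90th-percentile brightness under 279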;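 for vesicle binding response: mean PE anti-B7-1 fluorescence of CD8+ cells relative to row control; 100% = QL9-loaded vesicles with DMSO vehicle in the same plate row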); conditions: 2C mouse CD8+ T cells, at 7 µM, stronger effect = lower value; double positive events: measured here: CD8+/vesicle+ event percentage
[6] = target: Integrin beta-1 (Homo sapiens) + Integrin alpha-4 (Homo sapiens) (UniProt P13612+P05556); test: alpha4beta1 integrin LIBS antibody binding reduction – U937 cells, HUTS-21 mAb, flow cytometry, validation set, VLA-4 allosteric modulator project, pilot screen (AID 2674;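 active = inhibition above 50%, about 3 SD of the validation set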;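 note: antibody binding induced by the VLA-4 ligand LDV present at three times its Kd; 0% = LDV ligand with antibody and no compound and 100% = antibody without LDV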); conditions: HUTS-21 LIBS mAb binding, at 6.7 µM, stronger effect = higher value
[7] = calorie-restriction mimetic ROS inhibitors, yeast – validation compound set, pilot screen (AID 2706;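 active = superoxide response below 65% of plate, a cut near 3 SD across the whole screen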;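 note: yeast exposed to compound for one week at 30 degrees C before staining; 100% = mean of all compound wells on the same plate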); conditions: S. cerevisiae aging, superoxide DHE fluorescence; at 10 µM; stronger effect = lower value
[8] = target: Beta-adrenergic receptor kinase 1 (Homo sapiens) (UniProt P25098); test: GRK2 binders displacing RNA aptamer, biochemical, validation, human GRK2, bead flow cytometry (AID 488806;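 active = aptamer binding inhibition above 30%, about 3 SD of noise from non-fluorescent compounds; inactive = inhibition at or below 30%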); conditions: bead-bound GRK2, FAM-aptamer displacement, at 10 µM, stronger effect = higher value
[9] = target: AP-2 complex subunit beta (Homo sapiens) (UniProt P63010); test: beta-arrestin/AP2 interaction blockers – biochemical, validation set, GST-AP2 beads, flow cytometry, pilot screen (AID 504541;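 active = inhibition above 54%, about 3 SD of non-fluorescent compounds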;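 note: AP2 carries R879A mutation and is captured from E. coli lysate; bead-bound FITC arrestin peptide fluorescence measuring arrestin peptide binding to AP2; 0% = DMSO wells and 100% = excess unlabeled arrestin peptide control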); conditions: FITC arrestin peptide, at 10 µM, stronger effect = higher value
[10] = cytosolic pH regulators acting via V-ATPase – S. cerevisiae, pHLuorin, HTS validation (AID 504600; in the data active = response above about 15%;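 note: plate controls were DMSO for no effect and reference compound for full effect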); conditions: V-ATPase proton transport, at 10 µM, stronger effect = higher value
[11] = tested on: anti-desmoglein-3 scFv antibody binding to human DSG3; test: blockers of pathogenic pemphigus antibody–desmoglein-3 binding – biochemical, validation compound set, bead-based, flow cytometry, pilot screen (AID 588368;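 active = binding below the plate cutoff, the plate median minus 3 SD, with a reading above zero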;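 note: signal is the median channel fluorescence of bead-bound GFP antibody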); conditions: Protein G beads, DSG3-Fc, scFv-GFP binding, at 10 µM, stronger effect = lower value
[12] = tested on: Botulinum neurotoxin type F light chain protease (Clostridium botulinum); test: Clostridium botulinum type F light chain protease inhibitors, microsphere substrate cleavage, validation (AID 588459); conditions: multiplex microsphere protease substrate cleavage assay, flow cytometry; at 10 µM; stronger effect = higher value
[13] = target: Botulinum neurotoxin type A (Clostridium botulinum) (UniProt P0DPI0); test: BoNT/A light chain protease inhibitors, biochemical, multiplex microsphere flow cytometry, validation set (AID 588460); conditions: at 10 µM, stronger effect = higher value
[14] = target: Lethal factor (Bacillus anthracis) (UniProt P15917); test: Bacillus anthracis lethal factor inhibition, microsphere flow cytometry protease assay, validation at 10 µM (AID 588461); conditions: multiplex microsphere protease cleavage assay, stronger effect = higher value
[15] = Nile Red efflux blockade in pump-expressing yeast – validation compound set, multiplex, phenotypic, pilot screen (AID 588506;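 active = efflux inhibition above 0.42, the validation set average plus 4 SD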;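 note: Nile Red retained in cells so higher fluorescence means more efflux inhibition; 0 = negative control wells and 1 = enniatin B 25 µM full block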); conditions: S. cerevisiae pump-expressing triplex, Nile Red efflux flow cytometry; at 10 µM; stronger effect = higher value
[16] = target: ATP-binding cassette sub-family B member 6 (Homo sapiens) (UniProt Q9NP58); test: blockers of ABCB6-driven porphyrin uptake – K562-ABCB6 cells, flow cytometry, validation set, pilot screen (AID 588550;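 active = inhibition above the screen-wide mean plus 3 SD, about 51%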;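 note: 0% = DMSO wells and 100% = benzethonium chloride 70 µM positive control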); conditions: K562-ABCB6 porphyrin accumulation, 1 h, at 10 µM, stronger effect = higher value
[17] = AML differentiation inducers, ER-HoxA9 marrow cells – cell-based, GFP/MAC1 double positive, flow cytometry, validation set, primary screen (AID 588685;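 active = differentiation response of at least 50%, scaled between solvent and reference control, from cells with both markers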;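 note: compound exposure lasts four days before antibody staining and flow analysis; 0% = DMSO wells and 100% = 5 µM fulvestrant positive control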); conditions: stronger effect = higher value
[18] = hit retest on RPL19A-GFP reporter strain – cell-based, S. cerevisiae, flow cytometry, cherry picks, mother/daughter gates, confirmation (AID 2270;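 active = GFP response below 50% of the DMSO control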); conditions: 3 h, at 10 µM, stronger effect = lower value, 100 = same GFP as DMSO wells
[19] = yeast TOR pathway reporter LAP4-GFP change – cell-based, cherry picks, flow cytometry, mother/daughter gates, confirmation (AID 2271;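 active = GFP response above 150% of the DMSO control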;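 note: ratio of sample to DMSO plate mean so 100% equals DMSO level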); conditions: S. cerevisiae LAP4-GFP strain, 3 h, at 10 µM, stronger effect = higher value
[20] = TOR pathway CIT2 reporter hit retest – S. cerevisiae, GFP fusion, cherry picks, mother/daughter gates, confirmation (AID 2274;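 active = GFP response above 150% of the DMSO level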); conditions: S. cerevisiae CIT2-GFP strain, flow cytometry, 3 h, at 10 µM, stronger effect = higher value
[21] = measured here: daughter cell gate
[22] = measured here: mother cell gate
[23] = measured here: daughter cell gate response
[24] = measured here: mother cell gate response

Sequence of Botulinum neurotoxin type A (Clostridium botulinum) (P0DPI0 whole entry, looked up): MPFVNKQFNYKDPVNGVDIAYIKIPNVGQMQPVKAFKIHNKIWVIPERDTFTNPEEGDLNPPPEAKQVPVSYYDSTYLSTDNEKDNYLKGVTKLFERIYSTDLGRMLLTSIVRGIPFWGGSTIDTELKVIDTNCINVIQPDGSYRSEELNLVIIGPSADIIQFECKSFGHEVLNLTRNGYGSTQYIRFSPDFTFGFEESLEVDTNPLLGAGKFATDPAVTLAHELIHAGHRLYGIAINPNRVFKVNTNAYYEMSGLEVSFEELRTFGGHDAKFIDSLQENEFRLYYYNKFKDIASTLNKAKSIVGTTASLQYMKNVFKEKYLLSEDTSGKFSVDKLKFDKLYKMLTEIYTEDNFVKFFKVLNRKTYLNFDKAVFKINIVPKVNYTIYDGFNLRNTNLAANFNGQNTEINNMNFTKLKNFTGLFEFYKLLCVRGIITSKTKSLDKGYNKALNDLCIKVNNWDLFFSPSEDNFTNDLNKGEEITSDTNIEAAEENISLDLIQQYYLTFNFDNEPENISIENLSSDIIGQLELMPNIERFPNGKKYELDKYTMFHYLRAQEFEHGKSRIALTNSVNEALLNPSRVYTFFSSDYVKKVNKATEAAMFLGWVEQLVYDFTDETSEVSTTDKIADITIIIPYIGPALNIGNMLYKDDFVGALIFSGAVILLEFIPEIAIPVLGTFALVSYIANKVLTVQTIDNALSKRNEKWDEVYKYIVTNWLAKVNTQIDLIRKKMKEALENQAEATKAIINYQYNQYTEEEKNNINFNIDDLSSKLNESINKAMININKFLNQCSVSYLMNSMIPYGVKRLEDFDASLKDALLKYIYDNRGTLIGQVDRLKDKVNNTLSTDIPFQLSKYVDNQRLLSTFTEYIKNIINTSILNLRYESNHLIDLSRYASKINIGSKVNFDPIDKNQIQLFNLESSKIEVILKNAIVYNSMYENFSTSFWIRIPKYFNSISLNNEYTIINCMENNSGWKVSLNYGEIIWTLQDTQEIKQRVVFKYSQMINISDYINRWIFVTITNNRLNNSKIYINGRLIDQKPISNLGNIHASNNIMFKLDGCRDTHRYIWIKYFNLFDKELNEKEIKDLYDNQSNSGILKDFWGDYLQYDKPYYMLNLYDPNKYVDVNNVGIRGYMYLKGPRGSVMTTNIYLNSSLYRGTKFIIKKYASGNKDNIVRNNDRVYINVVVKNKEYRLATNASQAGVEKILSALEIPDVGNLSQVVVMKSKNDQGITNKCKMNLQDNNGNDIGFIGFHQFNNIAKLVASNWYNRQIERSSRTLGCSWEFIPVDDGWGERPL
Sequence of Beta-adrenergic receptor kinase 1 (Homo sapiens) (P25098 whole entry, looked up): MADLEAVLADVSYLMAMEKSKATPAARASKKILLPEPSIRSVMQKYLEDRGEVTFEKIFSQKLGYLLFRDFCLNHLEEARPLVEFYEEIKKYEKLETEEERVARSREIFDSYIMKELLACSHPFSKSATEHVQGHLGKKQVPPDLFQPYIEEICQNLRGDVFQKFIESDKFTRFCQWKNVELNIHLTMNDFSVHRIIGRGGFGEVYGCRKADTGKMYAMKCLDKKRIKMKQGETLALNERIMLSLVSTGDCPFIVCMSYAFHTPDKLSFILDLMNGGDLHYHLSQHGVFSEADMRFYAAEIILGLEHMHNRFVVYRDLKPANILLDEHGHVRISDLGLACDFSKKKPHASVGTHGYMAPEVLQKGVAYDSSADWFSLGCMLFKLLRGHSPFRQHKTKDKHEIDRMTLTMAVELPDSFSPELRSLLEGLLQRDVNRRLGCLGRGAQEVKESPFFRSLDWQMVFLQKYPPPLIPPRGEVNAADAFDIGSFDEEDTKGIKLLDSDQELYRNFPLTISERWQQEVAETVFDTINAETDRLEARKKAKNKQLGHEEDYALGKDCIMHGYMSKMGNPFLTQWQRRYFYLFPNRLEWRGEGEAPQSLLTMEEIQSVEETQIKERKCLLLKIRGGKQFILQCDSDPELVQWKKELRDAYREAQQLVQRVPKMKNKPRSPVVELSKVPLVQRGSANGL
Sequence of ATP-binding cassette sub-family B member 6 (Homo sapiens) (Q9NP58 whole entry, looked up): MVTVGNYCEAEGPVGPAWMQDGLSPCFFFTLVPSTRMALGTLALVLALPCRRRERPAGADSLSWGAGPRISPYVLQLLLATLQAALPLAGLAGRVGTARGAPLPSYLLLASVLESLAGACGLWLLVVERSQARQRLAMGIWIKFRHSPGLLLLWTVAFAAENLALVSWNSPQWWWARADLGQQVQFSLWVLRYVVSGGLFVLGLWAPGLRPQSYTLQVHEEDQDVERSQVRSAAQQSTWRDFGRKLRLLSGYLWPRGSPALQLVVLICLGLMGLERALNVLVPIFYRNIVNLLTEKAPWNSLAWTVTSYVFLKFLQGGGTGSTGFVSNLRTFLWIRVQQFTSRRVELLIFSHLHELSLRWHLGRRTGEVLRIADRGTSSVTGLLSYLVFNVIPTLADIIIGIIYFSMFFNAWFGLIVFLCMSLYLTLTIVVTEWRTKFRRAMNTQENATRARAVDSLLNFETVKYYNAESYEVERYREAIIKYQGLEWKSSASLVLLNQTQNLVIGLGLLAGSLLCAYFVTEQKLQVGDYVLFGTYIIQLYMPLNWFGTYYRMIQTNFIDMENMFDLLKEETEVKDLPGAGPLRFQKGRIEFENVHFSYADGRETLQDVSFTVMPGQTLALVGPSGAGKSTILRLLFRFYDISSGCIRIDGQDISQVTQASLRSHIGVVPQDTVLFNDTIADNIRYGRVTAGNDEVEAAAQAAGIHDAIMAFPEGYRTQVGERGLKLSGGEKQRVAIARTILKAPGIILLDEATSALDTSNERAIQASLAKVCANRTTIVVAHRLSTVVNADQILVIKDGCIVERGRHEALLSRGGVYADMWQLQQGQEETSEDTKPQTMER
Sequence of Integrin beta-1 (Homo sapiens) + Integrin alpha-4 (Homo sapiens) (P05556 whole entry, looked up): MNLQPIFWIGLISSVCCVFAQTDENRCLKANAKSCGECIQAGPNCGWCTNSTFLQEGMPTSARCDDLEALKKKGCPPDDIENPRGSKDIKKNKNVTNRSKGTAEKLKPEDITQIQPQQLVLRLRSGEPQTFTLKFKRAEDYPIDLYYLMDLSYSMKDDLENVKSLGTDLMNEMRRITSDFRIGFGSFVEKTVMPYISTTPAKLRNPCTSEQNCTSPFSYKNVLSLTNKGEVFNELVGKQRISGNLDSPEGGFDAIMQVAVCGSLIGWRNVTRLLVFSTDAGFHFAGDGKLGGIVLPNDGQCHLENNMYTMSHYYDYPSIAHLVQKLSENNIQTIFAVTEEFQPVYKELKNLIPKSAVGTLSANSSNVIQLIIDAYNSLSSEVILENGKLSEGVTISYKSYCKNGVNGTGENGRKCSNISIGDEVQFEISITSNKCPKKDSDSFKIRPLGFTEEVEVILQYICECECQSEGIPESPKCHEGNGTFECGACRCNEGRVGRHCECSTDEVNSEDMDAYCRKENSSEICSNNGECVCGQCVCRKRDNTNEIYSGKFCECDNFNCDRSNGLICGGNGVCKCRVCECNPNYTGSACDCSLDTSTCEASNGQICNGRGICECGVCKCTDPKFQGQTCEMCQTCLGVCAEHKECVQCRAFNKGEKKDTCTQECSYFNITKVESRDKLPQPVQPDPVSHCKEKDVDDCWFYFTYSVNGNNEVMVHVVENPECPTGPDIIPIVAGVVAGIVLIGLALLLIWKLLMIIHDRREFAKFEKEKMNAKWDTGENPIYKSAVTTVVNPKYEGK
Sequence of Integrin beta-1 (Homo sapiens) + Integrin alpha-4 (Homo sapiens) (P13612 whole entry, looked up): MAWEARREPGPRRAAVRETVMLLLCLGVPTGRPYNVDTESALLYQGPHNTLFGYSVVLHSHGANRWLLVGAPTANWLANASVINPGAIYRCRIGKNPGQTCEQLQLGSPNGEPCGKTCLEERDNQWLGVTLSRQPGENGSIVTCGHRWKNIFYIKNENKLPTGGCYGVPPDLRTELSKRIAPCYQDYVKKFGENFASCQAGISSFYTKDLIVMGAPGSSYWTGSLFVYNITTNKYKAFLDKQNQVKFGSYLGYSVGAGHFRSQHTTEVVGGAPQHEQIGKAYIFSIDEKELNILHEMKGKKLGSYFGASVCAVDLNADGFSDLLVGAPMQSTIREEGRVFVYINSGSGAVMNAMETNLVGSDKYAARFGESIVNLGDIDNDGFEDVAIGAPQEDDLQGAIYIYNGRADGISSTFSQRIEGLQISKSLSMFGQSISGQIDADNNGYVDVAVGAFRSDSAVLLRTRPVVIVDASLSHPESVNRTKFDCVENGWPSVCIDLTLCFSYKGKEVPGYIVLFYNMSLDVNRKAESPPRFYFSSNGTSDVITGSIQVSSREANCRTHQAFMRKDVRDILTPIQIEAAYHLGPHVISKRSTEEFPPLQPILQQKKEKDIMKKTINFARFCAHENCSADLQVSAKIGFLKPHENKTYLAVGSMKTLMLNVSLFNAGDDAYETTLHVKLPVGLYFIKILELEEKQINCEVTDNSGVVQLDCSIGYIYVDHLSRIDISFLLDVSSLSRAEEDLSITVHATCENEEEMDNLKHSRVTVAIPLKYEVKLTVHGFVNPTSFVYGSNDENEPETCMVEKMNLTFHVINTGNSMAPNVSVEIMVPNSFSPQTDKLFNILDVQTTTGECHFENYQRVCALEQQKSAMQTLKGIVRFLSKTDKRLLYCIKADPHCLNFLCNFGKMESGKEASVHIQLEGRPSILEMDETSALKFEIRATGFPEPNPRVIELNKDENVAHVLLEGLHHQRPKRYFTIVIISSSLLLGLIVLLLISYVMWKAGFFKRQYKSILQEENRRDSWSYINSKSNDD

CC(=O)C1=C(C)OC(N)=C(C(=O)OC(C)C)C12C(=O)Nc1ccccc12 (stereo not given)
percent of DMSO control GFP [1]: 102% (inactive)
GFP response vs DMSO [2]: 105% (inactive)
percent response of DMSO control [3]: 103% (inactive)
GFP response vs DMSO [4]: 99.4% (inactive)
double positive events [5]: 56.3%
vesicle binding response [5]: 194% (inactive)
inhibition [6]: 0.69% (inactive)
superoxide response (% of plate) [7]: 103% (inactive)
aptamer binding inhibition [8]: 0% (inactive)
inhibition [9]: 0.23% (inactive)
response [10]: -0.91% (inactive)
binding (% of control) [11]: 93.8% (inactive)
inhibition [12]: -2.3% (inactive)
inhibition [13]: -0.1% (inactive)
inhibition [14]: -1.4% (inactive)
efflux inhibition (fraction of control) [15]: 0.1 (inactive)
inhibition [16]: 8% (inactive)
differentiation response [17]: -18% (inactive)

CC(C)C[C@H](NC(=O)[C@@H]1CCCN1C(=O)[C@@H](N)Cc1ccc(O)cc1)C(=O)NCC(N)=O (H-YPLG-NH2)
percent of DMSO control GFP [1]: 108% (inactive)
GFP response vs DMSO [2]: 101% (inactive)
percent response of DMSO control [3]: 110% (inactive)
GFP response vs DMSO [4]: 89.3% (inactive)
double positive events [5]: 63.1%
vesicle binding response [5]: 186% (inactive)
inhibition [6]: 0.69% (inactive)
superoxide response (% of plate) [7]: 95.5% (inactive)
aptamer binding inhibition [8]: 1% (inactive)
inhibition [9]: 2.65% (inactive)
response [10]: -0.2% (inactive)
binding (% of control) [11]: 101% (inactive)
inhibition [12]: -4.4% (inactive)
inhibition [13]: -0.2% (inactive)
inhibition [14]: 1% (inactive)
efflux inhibition (fraction of control) [15]: -0.09 (inactive)
inhibition [16]: 7% (inactive)
differentiation response [17]: -9.89% (inactive)

O=C1NC(=O)N(Cc2ccco2)C(=O)/C1=C\c1ccc(-c2ccc(F)cc2)o1
GFP response vs DMSO [18]: 96.9% (inactive)
GFP response vs DMSO [18, 21]: 97.6%
GFP response vs DMSO [18, 22]: 94%
GFP response relative to DMSO [19]: 119% (inactive)
GFP response relative to DMSO [19, 23]: 115%
GFP response relative to DMSO [19, 24]: 121%
GFP response, % of DMSO [20]: 91.7% (inactive)
GFP response, % of DMSO [20, 21]: 99.3%
GFP response, % of DMSO [20, 22]: 83.7%

COc1ccc(N2C(=O)/C(=C/c3ccco3)C(=O)NC2=S)cc1
GFP response vs DMSO [18]: 97.4% (inactive)
GFP response vs DMSO [18, 21]: 102%
GFP response vs DMSO [18, 22]: 91.4%
GFP response relative to DMSO [19]: 91.4% (inactive)
GFP response relative to DMSO [19, 23]: 94.1%
GFP response relative to DMSO [19, 24]: 94.2%
GFP response, % of DMSO [20]: 91.3% (inactive)
GFP response, % of DMSO [20, 21]: 103%
GFP response, % of DMSO [20, 22]: 83.7%

O=C1NC(=O)N(c2ccccc2)C(=O)/C1=C\c1ccc([N+](=O)[O-])o1
GFP response vs DMSO [18]: 98.7% (inactive)
GFP response vs DMSO [18, 21]: 99.8%
GFP response vs DMSO [18, 22]: 98%
GFP response relative to DMSO [19]: 101% (inactive)
GFP response relative to DMSO [19, 23]: 101%
GFP response relative to DMSO [19, 24]: 102%
GFP response, % of DMSO [20]: 103% (inactive)
GFP response, % of DMSO [20, 21]: 105%
GFP response, % of DMSO [20, 22]: 104%

C=CC1CN2CCC1CC2[C@@H](OC(=O)c1ccc(OC)cc1)c1ccnc2ccccc12 (stereo not given in full)
percent of DMSO control GFP [1]: 96.1% (inactive)
percent response of DMSO control [3]: 107% (inactive)
GFP response vs DMSO [4]: 74.8% (inactive)
double positive events [5]: 59.2%
vesicle binding response [5]: 222% (inactive)
inhibition [6]: 4.52% (inactive)
superoxide response (% of plate) [7]: 105% (inactive)
aptamer binding inhibition [8]: -2% (inactive)
inhibition [9]: -4.1% (inactive)
response [10]: -0.74% (inactive)
binding (% of control) [11]: 109% (inactive)
inhibition [12]: 2.8% (inactive)
inhibition [13]: 0.4% (inactive)
inhibition [14]: -2% (inactive)
efflux inhibition (fraction of control) [15]: 0.01 (inactive)
inhibition [16]: 5% (inactive)
differentiation response [17]: -8.19% (inactive)
